# Assay outcomes as filed in PubChem BioAssay.
# Only some compounds are listed: those with a hit (about 2.2% of all), similar ones and a draw of the others.
# GLP-1R inv ag = acts as inverse agonist at human GLP-1 receptor. P43220. HEK293 GLP-1R CRE-luciferase, luminescence, 24 h; GLP-1R form is constitutively active. Potency, µM (titrated, usually from 38.3 µM), without a hit: top-dose activity change, negative = inhibition, hits mostly inhibitors. 410,000 compounds, 1.6% hits. AID 624417; note: potency is the fitted concentration of half-maximal effect; % is set by controls: 0 for no effect and ±100 for the full control effect; nearly all actives have a fitted effect of over 55% in size
# Target sequence (P43220 whole entry, looked up): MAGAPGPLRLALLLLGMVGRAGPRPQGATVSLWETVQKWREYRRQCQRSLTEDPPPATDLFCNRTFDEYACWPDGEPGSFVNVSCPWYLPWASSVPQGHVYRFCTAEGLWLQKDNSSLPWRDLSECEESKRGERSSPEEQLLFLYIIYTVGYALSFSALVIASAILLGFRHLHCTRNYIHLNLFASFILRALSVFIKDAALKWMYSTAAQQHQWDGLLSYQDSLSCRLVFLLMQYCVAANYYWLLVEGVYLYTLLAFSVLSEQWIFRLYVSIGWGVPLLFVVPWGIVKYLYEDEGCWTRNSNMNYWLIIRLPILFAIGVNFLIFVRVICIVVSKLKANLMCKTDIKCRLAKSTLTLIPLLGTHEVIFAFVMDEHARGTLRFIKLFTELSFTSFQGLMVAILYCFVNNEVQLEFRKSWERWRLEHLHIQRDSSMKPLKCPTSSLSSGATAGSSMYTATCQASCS
#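 Luminescence readout: a drop in cAMP-driven luciferase signal flags inverse agonism at a constitutively active GLP-1R stably expressed in HEK293. Compound exposure lasted 24 hr at 37 deg C, 5% CO2.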
# MmCpn inh = inhibitors of Methanococcus maripaludis chaperonin TRiC (MmCpn); purified Mm-Cpn ATPase, ADP Transcreener TR-FRET; Potency, µM (titrated, usually from 76.9 µM), without a hit: at the top dose activity, negative = inhibition, most hits filed as inhibitors; 330,000 compounds, 0.031% hits; AID 504842; note: potency is the fitted concentration of half-maximal effect; % is set by controls: 0 for no effect and ±100 for the full control effect; nearly all actives have a fitted effect of over 80% in size
#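 Purified archaeal chaperonin (25 nM final) was preincubated with compound for 10 min at 37°C, then ATP (10 uM final) was added for 30 min at 37°C in Tris pH 7.4/KCl/MgCl2/DTT buffer. ADP was quantified by HTRF Transcreener TR-FRET.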
# HEK293 tox = cytotoxicity counter-screen for GLP-1 receptor inverse agonists. Potency, µM (highest dose often 38.3 µM), for inactives: top-dose activity change, negative = inhibition, hits mostly inhibitors. 410,000 compounds, 0.13% hits. HEK293 cAMP-luciferase reporter cells, luminescence, 24 h. AID 624418;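 note: loss of luciferase light is scored as toxicity; potency is the fitted concentration of half-maximal effect; % is set by controls: 0 for no effect and ±100 for the full control effect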
#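 To flag toxic compounds, the library was rerun on cells for 24 hr at 37 deg C and 5% CO2. Viability-linked luminescence was captured 12 min after adding luciferase detection reagent.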
# uPA generation = blocks generation of uPA at the cell surface | cell surface uPA generation assay, qHTS | Potency, µM (titrated, usually from 38.3 µM), for the others: at the highest dose activity change, negative = inhibition, hits mostly inhibitors | 330,000 compounds, 0.31% hits; active = well fitted inhibition curve with a large enough effect; inconclusive = small, poorly fitted or top-dose-only effect; inactive = no such curve, though single readings can be large or run the other way; tested in mouse RAW 264.7 cells; note: potency is the fitted concentration of half-maximal effect; % is set by controls: 0 for no effect and ±100 for the full control effect; nearly all actives have a fitted effect of over 55% in size
# CCT chaperon mod = cytosolic chaperonin activity modulation; 360,000 compounds, 0.3% hits; activity change, % (test concentration not listed), hits read low; AID 651819; purified chaperonin ATPase assay, HTRF ADP detection, 30 min; in the data active = activity change below about -30%; note: % is set by controls: 0 for no effect and ±100 for the full control effect
#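 ATPase activity: ADP formed was measured by HTRF Transcreener (665/615 nm ratio) after 30 min at 37 deg C with 10 uM ATP. Compounds screened at one 76 uM concentration against 40 or 20 nM TRiC in Tris pH 7.4/KCl/MgCl2/DTT buffer.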
# GLP1R ag = activates the human GLP-1 receptor. HEK293 GLP-1R CRE-luciferase, luminescence, 4-6 h; cells express a hypersensitive GLP-1R form. Potency, µM (titrated, usually from 45.6 µM), for inactives: at the top dose activation, actives largely listed as activators. 380,000 compounds, 0.007% hits. AID 624172; note: potency is the fitted concentration of half-maximal effect; % of control where 0% means no effect
# * = called active by the depositor; u = inconclusive; x = not tested or not shown; [ ] = another dose, or the depositor's remark. Unless noted, calls come from the whole dose curve; as a rule, active = well fitted curve in the direction sought with a large enough effect; inconclusive = small, poorly fitted or top-dose-only effect, or another doubt; inactive = no such curve, though single readings can be large; an effect the other way counts as inactive or inconclusive.
SMILES,GLP-1R inv ag,MmCpn inh,HEK293 tox,uPA generation,CCT chaperon mod,GLP1R ag
Cc1ccccc1OCC(O)CN1CCCCC1 (stereo not drawn),12%,1%,u,9%,-2,-5%
Cc1nn(-c2ccccn2)c2nc(-c3cccs3)cc(C(=O)NCc3ccco3)c12,u,-9%,14%,-8%,-2,1%
Cc1ccc(NC(=O)COC(=O)c2c(-c3ccccc3)noc2C)cc1,10µM*,1%,-9%,8%,0,11%
Cc1c(C(=O)Nc2ccc(S(=O)(=O)Nc3ncccn3)cc2)oc2ccc(Cl)cc12,10%,1%,8%,15%,-34*,-1%
[O-]/C(=C(\C(=S)Nc1ccc(SC(F)F)cc1)[n+]1cccc(CO)c1)c1ccc(Cl)s1,5µM*,1%,u,2%,-1,10%
COc1ccccc1C(CNC(=O)c1cccc(S(=O)(=O)Nc2ccc(C)cc2)c1)N1CCCC1 (stereo not drawn),5.6µM*,0%,-28%,-1%,0,-5%
CCC1CCCCN1C(=O)COc1ccc(N(C)S(=O)(=O)c2ccc(C)cc2)cc1 (stereo not drawn),3.2µM*,2%,3%,-12%,-2,8%
Nc1scn[n+]1Cc1cccc2cccnc12,1%,1%,4%,11%,-1,-1%
Cc1ccc([C@@H]2CC=C(C(=O)O)[C@H](c3ccc(Cl)cc3)N2S(=O)(=O)c2ccc(C)cc2)cc1,u,2%,-13%,-15%,2,-5%
CCOC(=O)C(C)N1C(=O)S/C(=C/c2cc(C)n(-c3ccccn3)c2C)C1=O (stereo not drawn),10µM*,0%,-34%,-6%,0,0%
O=C(CCC(=O)c1ccc(F)cc1)Nc1cccc(S(=O)(=O)Nc2cccc(Cl)c2)c1,10µM*,5%,-11%,-2%,0,-4%
CCCc1ccc2oc(C(=O)NCCN3CCCC(C(N)=O)C3)c(C)c2c1 (stereo not drawn),u,-3%,32%,-1%,-1,-6%
Cc1ccc(CCNC(=O)CN2C(=O)COc3ccc(S(=O)(=O)N4CCCCCC4)cc32)cc1,u,x,-1%,x,x,x
O=C(Cn1c(=O)n(-c2ccccc2)c(=O)c2c3c(sc21)CCCC3)Nc1cccc(F)c1,3%,x,-5%,x,x,-2%
Cc1nn(-c2ccc(F)cc2)c(Cl)c1C(=O)OC(C)C(=O)N(C)C1CCCCC1 (stereo not drawn),5µM*,1%,-7%,6%,3,-5%
CCOC(=O)C1(Cc2cccc(Cl)c2)CCCN(C(=O)c2occc2C)C1 (stereo not drawn),11µM*,-3%,5%,-4%,-1,3%
CCOC(=O)c1ccc(NC(=O)C(CC)Sc2nc3ncccc3o2)cc1 (stereo not drawn),1%,x,-6%,x,x,x
Cc1ccc2cc(C)c(Sc3nnnn3-c3ccccc3)nc2c1,-10%,0%,11%,-1%,-15,3%
CC1=C(C(=O)Nc2cccnc2)C(c2ccc(F)cc2)n2nc(-c3cccc(C)c3)nc2N1 (stereo not drawn),11%,x,-5%,x,x,x
CCOC(=O)c1sc2nc(C)nc(NCc3ccc(Cl)cc3)c2c1C,u,2%,-9%,-5%,1,12%
O=C(Nc1ccccc1Cl)NN1CCCCCC1,2µM*,x,1%,2%,1,27%
COc1ccc(-c2nc3ccccc3n2Cc2ccc(C)cc2)cc1,u,x,-26%,-2%,-2,3%
O=C(c1ccccc1)c1ccc(N2CCN(C(=O)c3cccc(F)c3F)CC2)c(F)c1,10µM*,-4%,0%,-19%,2,2%
CCCN(CCC)CCCNC(=O)c1cc2c(=O)n(C)c3ccccc3c2s1,24%,x,7%,x,x,x
C(=C\c1ccccc1)/CSc1nnc(-c2ccccc2)n1Cc1ccco1,7.1µM*,-3%,-30%,u,-1,7%
SMILES,GLP-1R inv ag,MmCpn inh,HEK293 tox,uPA generation,CCT chaperon mod,GLP1R ag
Cc1ccc2oc(=O)n(Cc3ccccc3Cl)c2c1,u,x,1%,x,x,x
CC(C)(C)OC(=O)NCCc1nnc(SCc2c(Cl)cccc2Cl)o1,2%,3%,10%,4%,-3,3%
O=[N+]([O-])c1cccc(C2NCC(c3ccccc3Cl)c3c2[nH]c2ccccc32)c1 (stereo not drawn),u,1%,-3%[7.66 µM],11%,-4,-5%
CC1(C)CC(=O)c2cc(C(=O)NNc3ccccc3)c(=O)n(-c3ccccc3)c2C1,1µM*,-1%,-8%,-2%,1,2%
COc1ccc(C2=Nn3c(nnc3-c3cccnc3)SC2)cc1OC,0%,1%,8%,x,2,2µM*
OC[C@H]1O[C@@H](n2cnc3c2NC=NC[C@H]3O)C[C@@H]1O,x,x,x,x,x,-4%
CCC(=O)N1CCc2cc(Br)cc(S(=O)(=O)N3CCCC(C(=O)NCc4ccccc4)C3)c21 (stereo not drawn),-11%,x,7%,x,x,0%
O=C1[C@@H]2Cc3c([nH]c4ccccc34)C(c3ccccc3)N2C(=O)CN1C1CCN(Cc2ccccc2)CC1 (stereo partly drawn),2.2µM*,1%,u,-17%,1,0%
O=C(Oc1cccc2cccnc12)c1cccc(N2C(=O)C3C4CCC(C4)C3C2=O)c1 (stereo not drawn),2.8µM*,-2%,2.5µM*,-6%,-2,1%
Cc1ccc(NC(=O)c2c(C)oc3ncn(CC(C)C)c(=O)c23)nc1,9%,x,7%,x,x,x
Cc1ccc(C(C)C)c(OCC(=O)N2CCC(c3nc4ccccc4o3)CC2)c1,u,x,-9%,x,x,x
CCN1CCN(C(=O)N[C@H](C(=O)N[C@@H]2C(=O)N3[C@@H](C(=O)O)C(C)(C)S[C@@H]23)c2ccccc2)C(=O)C1=O,x,x,x,x,x,-5%
Cc1ccc(C(=O)O)cc1NC(=O)C1=CSCCO1,10%,-1%,3%,1%,-63*,-3%
CC1CCN(C(=O)CSc2nnc(NC(=O)Nc3ccccc3)s2)CC1,7%,x,0%,x,x,x
COC(=O)[C@@H]1C[C@]2(OC(=O)c3ccccc3)C=CC(=O)C[C@@H]2N1C(=O)OCc1ccccc1,7.1µM*,-2%,0%,3.2µM*,-3,-6%
Cc1nc2c3ccccc3nc(NNC(=O)CCC(=O)NCCC(C)C)n2n1,16%,1%,7%,-11%,2,3%
CCc1nnc(SCC(=O)N(C)c2ccccc2)c2cc3sccc3n12,-2%,x,3%,x,x,x
CCc1cccc(NS(=O)(=O)c2ccc3c(c2)NC(=O)C(C)S3)c1 (stereo not drawn),11µM*,u,1%,-17%,0,11%
CCN(CC)CCn1c2c(c(SCC(=O)Nc3ccccc3Cl)nc1=O)CCC2,u,0%,10%,-2%,-34*,0%
CC(C)(C)c1ccc(C(=O)NCC(c2cccs2)S(=O)(=O)c2ccc(F)cc2)cc1 (stereo not drawn),4.5µM*,x,-2%,x,x,x
COc1ccc(CN(C(=O)c2cnccn2)C(C(=O)Nc2ccc(F)cc2)c2ccccc2)cc1 (stereo not drawn),5.6µM*,1%,-17%,-2%,1,0%
OC(CNCCc1ccccc1)COc1ccc(OCC(O)CNCCc2ccccc2)cc1 (stereo not drawn),u,0%,u,-4%,1,4%
CC(C)(C)c1ccc(-c2nc3cc(NC(=O)c4cccc(Br)c4)ccc3o2)cc1,0%,x,6%,x,x,x
